Test results from PubChem BioAssay (NCI).
This is part of a sample that, as a whole, favours compounds with a hit. Of some 83,000 tested, about 20% had one in any assay.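 For each line, cells grew in 96-well plates with the test compound present at a single concentration for 48 hours.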 Values without a mark were called inactive. Calls of active or inactive are those of the source. Rule for the calls: active = growth percent below 10; inactive = the rest.

These molecules were tested on HL-60(TB) leukemia (assay: NCI-60 one-dose screen, 48 h (100 = growth as untreated, 0 = no growth, -100 = all killed)). Conditions: 10 µM unless noted.

Row | SMILES | growth
1 | CC1=C(C/C=C(\C)CCC[C@H](C)CCC[C@H](C)CCCC(C)C)C(=O)c2ccccc2C1=O | 105%
2 | COC(=O)N/N=C/c1coc2ccc(Cl)cc2c1=O | 105%
3 | Cc1cc(N2CCCC2)nc(N(CCCNc2ccnc3cc(Cl)ccc23)Cc2ccccn2)n1 | 23.4%
4 | Cc1ccc(-c2n[nH]c(=O)c3noc(-c4ccc(C)cc4)c23)cc1 | 6.11% (active)
5 | OC(CCN1CCCC1)(c1ccccc1)C1CCCCC1 (stereo not given) | 119%
6 | C=C[C@@H]1C[C@@H]2Cc3c(C)cc(C)cc3N1O2 | 0.0364% (active)
7 | CC(=O)CS(C)(=O)=O | 100%
8 | Nc1nc(-c2ccccc2Cl)cc(-c2ccc(Cl)cc2Cl)n1 | 51.4%
9 | Cc1cc(N2CCCCCC2)nc(N2CCN(CC(=O)Nc3ccc4c(ccn4Cc4ccccc4)c3)CC2)n1 | 23.4%
10 | CCOP(=O)(OCC)C1CP(=O)(c2ccccc2)CC(C)=C1Cl (stereo not given) | 92.1%
11 | Cc1ccccc1N1CCN(C(=S)c2ccccc2)CC1 | 108%
12 | CCOC(=O)c1c(C)nc(C)c(C(=O)OCC)c1-c1cccnc1 | 61.1%
13 | O=C(O)/C=C\C(=O)Nc1ccc2c(c1)Cc1cc(F)ccc1-2 | 100%
14 | O=C(Nc1ccccc1O)c1ccc(CNC(=O)c2sccc2Nc2ccnc(C(F)(F)F)c2)cc1 | 25.2%
15 | COc1ccc2c(c1)O/C(=C\c1ccc([N+](=O)[O-])s1)C2=O | 7.46% (active)
16 | CCCN1[C@@H]2CC[C@H]1/C(=C\c1ccc(OC)c(OC)c1)C(=O)/C2=C/c1ccc(OC)c(OC)c1 | 20.5%
17 | c1ccc2c(-c3c4ccsc4cc4[nH]c5ccccc5c34)c[nH]c2c1 | 14.3%
18 | CCOC(=O)C1=CCC(n2cc(F)c(=O)[nH]c2=O)O1 (stereo not given) | 83.6%
19 | O=C1c2c(c3c4cccnc4[nH]c3c3ccc4ccccc4c23)C(=O)N1O | 5.07% (active)
20 | CCCCCCCCC(C)C(=O)N1CCCC1C(=O)N1C(CC(=O)CC)CC(C)CC1C(=O)NC(C)C(=O)NC(C)(C)C(=O)NC(C)(C)C(=O)NC(C(=O)NC(C)C(=O)NC(C)(C)C(=O)NC(C)(C)C(=O)NC(C)CN(C)CCO)C(C)CC (stereo not given) | -51.8% (active)

Row | SMILES | growth
21 | CC(=N\N=C(N)N)/C(=N/N=C(N)N)c1ccccc1 | 98.7%
22 | COc1ccc(/C=C2\Oc3cc(OCCCN4CCCC4)ccc3C2=O)c(OC)c1 | 96.2%
23 | COc1ccc(/C=C/C(=O)c2cc3c(N)c(C(=O)Nc4ccccc4Cl)sc3nc2C)cc1 | 4.2% (active)
24 | COC(=O)c1ccc2nc(-c3cc4ccccc4n3C)n(CCCCOc3cc4c(cc3OC)C(=O)N3CCC[C@H]3C=N4)c2c1 | -36.2% (active)
25 | COC(=O)[C@]12CC[C@@H](C)[C@H](C)[C@@H]1C1=CC[C@@H]3[C@@]4(C)C(C=O)=C[C@@](C)(COC(C)=O)C4=CC[C@@]3(C)[C@]1(C)CC2 | -53.1% (active)
26 | O=c1[nH][n+](-c2ccc(Br)cc2)no1 | 20.2%
27 | Cc1ccc2c3c(cccc13)-c1ccccc1C2=O | 99%
28 | CC(C)NS(=O)(=O)c1cccc(-c2ccc3c(=O)n(CCCN)c4c(c3c2)C(=O)c2ccccc2-4)c1 | 125%
29 | COc1ccc2nc(N/N=C(\C)c3ccccn3)cc(C)c2c1 | -64.7% (active)
30 | Nc1nc2c(c3ncncc13)C(c1cccc(C(F)(F)F)c1)Cc1ncncc1-2 (stereo not given) | 10.7%
31 | Nc1ccc(C2=NN(C(=O)c3cc(-c4ccc(Cl)cc4)nc4ccccc34)C(c3ccc(Cl)cc3)C2)cc1 (stereo not given) | -4.63% (active)
32 | OC(COc1ccccc1)CN1CCN(c2ccc(Cl)cc2)CC1 (stereo not given) | 83.3%
33 | COC(=O)/C(CCC=C(C)C)=C1\[C@@H](OC(C)=O)C[C@@]2(C)[C@H]1C[C@@H](O)[C@H]1[C@@]3(C)CC[C@H](NCc4ccccc4)[C@@H](C)[C@@H]3CC[C@@]12C | 43%
34 | COc1ccc2c(c1)CCc1c-2n[nH]c1-c1[nH]nc2c1CCc1cc(OC)ccc1-2 | 23.4%
35 | C=C1C(=O)O[C@H]2[C@H]1CC/C(Cn1cc(CCC)nn1)=C\CC[C@@]1(C)O[C@@H]21 | -13.9% (active)
36 | COc1ccccc1/C=C/C1=C(C)CCC(c2ccccc2OC)C1C (stereo not given) | -41.1% (active)
37 | CCN(CC)c1ccc(-c2cc(-c3cc(OC)c(OC)c(OC)c3)nc(N3CCOCC3)c2C#N)cc1 | -43.4% (active)
38 | COc1ccccc1NC(=O)C1=C(C)NC(C)=C(C(=O)Nc2ccccc2OC)C1c1cccc([N+](=O)[O-])c1 | 66.7%
39 | CC(C)COc1nc2c(c(=O)n(C)c(=O)n2C)n1C | 97%
40 | CC(C)C1=C[C@@]23CC[C@@H]4[C@](C)(CCC[C@@]4(C)C(=O)N4CCCNCC4)[C@H]2C[C@@H]1[C@H]1C(=O)CCC(=O)[C@H]13 | 100%
